PubChem BioAssay AID588683 (Broad Institute, 2011)
Measured potencies and affinities stand elsewhere. Activity calls are given as the source filed them. No rule for the calls is given here.

Biological target: Kelch-like ECH-associated protein 1 (Homo sapiens) + Nuclear factor erythroid 2-related factor 2 (Homo sapiens) (UniProt Q14145+Q16236)
Test: Keap1-Nrf2 protein-protein interaction inhibitors, dose response, biochemical, fluorescence polarization, cherry-picked samples (AID 588683);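 also: Kelch domain of Keap1 binding a fluorescein-labelled 9mer Nrf2 peptide; more negative means stronger inhibition of peptide binding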
Details: Keap1/Nrf2 peptide fluorescence polarization, plate reader; series mostly up to 26 µM; activity change, negative = inhibition: at the top concentration

Chain of Kelch-like ECH-associated protein 1 (Homo sapiens) + Nuclear factor erythroid 2-related factor 2 (Homo sapiens) (Q14145 whole entry, looked up, the tested form may be a part): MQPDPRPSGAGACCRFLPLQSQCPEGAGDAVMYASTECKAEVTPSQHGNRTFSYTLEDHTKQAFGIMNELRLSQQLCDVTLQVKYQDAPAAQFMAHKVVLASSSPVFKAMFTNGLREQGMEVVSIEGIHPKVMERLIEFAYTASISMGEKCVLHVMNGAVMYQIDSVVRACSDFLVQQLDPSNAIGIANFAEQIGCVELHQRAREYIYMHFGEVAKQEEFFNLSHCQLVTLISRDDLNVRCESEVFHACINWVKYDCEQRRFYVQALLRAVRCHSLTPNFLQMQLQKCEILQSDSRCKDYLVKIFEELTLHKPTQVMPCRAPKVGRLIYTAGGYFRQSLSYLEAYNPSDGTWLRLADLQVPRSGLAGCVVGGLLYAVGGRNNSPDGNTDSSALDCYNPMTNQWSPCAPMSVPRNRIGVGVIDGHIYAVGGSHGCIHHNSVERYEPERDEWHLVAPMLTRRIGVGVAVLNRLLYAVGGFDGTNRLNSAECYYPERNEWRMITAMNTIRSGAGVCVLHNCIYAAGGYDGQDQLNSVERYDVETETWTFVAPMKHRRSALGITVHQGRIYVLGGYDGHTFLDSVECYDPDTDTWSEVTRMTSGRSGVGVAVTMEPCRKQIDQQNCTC
Chain of Kelch-like ECH-associated protein 1 (Homo sapiens) + Nuclear factor erythroid 2-related factor 2 (Homo sapiens) (Q16236 whole entry, looked up, the tested form may be a part): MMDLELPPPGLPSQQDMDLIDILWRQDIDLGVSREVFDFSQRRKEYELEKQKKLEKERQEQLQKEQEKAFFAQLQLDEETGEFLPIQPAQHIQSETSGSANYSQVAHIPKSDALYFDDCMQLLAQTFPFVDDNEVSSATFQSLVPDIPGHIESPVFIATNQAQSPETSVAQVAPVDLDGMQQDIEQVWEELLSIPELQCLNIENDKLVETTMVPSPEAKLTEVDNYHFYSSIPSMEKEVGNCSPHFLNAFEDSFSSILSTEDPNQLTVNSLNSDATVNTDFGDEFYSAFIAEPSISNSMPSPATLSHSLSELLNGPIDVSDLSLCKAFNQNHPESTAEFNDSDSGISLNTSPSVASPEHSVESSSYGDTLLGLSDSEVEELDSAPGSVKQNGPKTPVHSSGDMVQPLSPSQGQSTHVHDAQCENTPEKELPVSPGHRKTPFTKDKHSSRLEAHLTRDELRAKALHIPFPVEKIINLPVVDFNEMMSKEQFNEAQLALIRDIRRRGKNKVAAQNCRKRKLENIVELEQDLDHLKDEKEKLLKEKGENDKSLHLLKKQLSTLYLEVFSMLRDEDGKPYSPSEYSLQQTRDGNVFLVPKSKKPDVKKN

Activity change, negative = inhibition, inactive:
COc1ccc(OC)c(S(=O)(=O)Nc2ccc(F)cc2)c1 -9.05%
Cc1ccccc1OCCC(=O)Nc1cc(S(=O)(=O)N2CCCCC2)ccc1N1CCN(C)CC1 2.61%
Clc1ccc(C2=CC(c3ccco3)n3ncnc3N2)cc1 (stereo not drawn) -20.5%
CC(C)C(C(=O)O)N1C(=O)/C(=C/C=C/c2ccco2)SC1=S (stereo not drawn) 5.72%
CCc1cc[n+](-c2nc([O-])sc2C=O)cc1 -13.4%
CCN1CC=C2C(C1)C(c1ccc(Cl)s1)C(C#N)=C(N)C2(C#N)C#N (stereo not drawn) -10%
CC(=O)Nc1ccc(NS(=O)(=O)c2ccc3c(c2)oc(=O)n3C)cc1 -3.36%
O=C(CN1C(=O)NC2(CCCC2)C1=O)Nc1ccc(C(F)(F)F)cc1 -3.78%
O=C(CCc1ccccc1)NNc1ccc(F)cc1 2.16%
Nc1nc(SCC(=O)Nc2cc(C(F)(F)F)ccc2N2CCOCC2)n[nH]1 -1.61%
OC(Cc1ccncc1)(c1ccccc1)c1ccccc1 -9.67%
CCN1CC=C2C(C#N)=C(N)C(C#N)(C#N)C(CCc3ccccc3)C2C1 (stereo not drawn) 5.09%
Cc1nnc(NC(=O)c2ccc3c(c2)NC(=O)CS3)s1 -3.13%
Cc1ccc(O)c(C(=O)c2cnc3c(c2)c(C)nn3-c2ccccc2)c1 -0.847%
O=c1[nH]c(/C=C/c2cccc3ccccc23)nc2ccccc12 11.9%
S=C1SCN(CC2CC2)CN1CC1CC1 -13.5%
CC(=O)C1C(c2ccc(F)cc2)c2c(noc2C)CC1(C)O (stereo not drawn) -4.11%
CCOC(=O)N1CCN(Cc2ccccc2Cl)CC1 -11.2%
Cc1cc(NC(=O)CSc2nnc(-c3ccncc3)n2C)n(-c2ccccc2)n1 -2.6%
CC1CCN(C(=O)Cn2cc(C(F)(F)F)ccc2=O)c2ccccc2S1 (stereo not drawn) 2.04%
O=C1c2ccccc2-c2onc3ccc(Oc4ccccc4)c1c23 100%
Cc1ccc2oc(=O)c3cnn(CC(=O)NCCC(C)C)c3c2c1 -7.73%
CCCCNC(=S)Nc1ccc(OC)nc1 -10.8%
CC(C)C1OC2(C)OC(=N)C1(C#N)C(C#N)(C#N)C2c1ccccc1 (stereo not drawn) -7.88%
Cc1sc2ccccc2[n+]1CC(=O)c1ccccc1 12.6%
CC[C@H](C)[C@H](NC(=O)OCc1ccccc1)C(=O)OCC(=O)N1CCN(c2ccc(F)cc2)CC1 -5.51%
COc1cc(C#Cc2c(C=O)n(C)c3ccccc23)cc(OC)c1 -4.77%
Nc1c(Cl)ncnc1NCc1ccccc1 -12.4%
O=C1NC(c2cc(Cl)cc([N+](=O)[O-])c2O)Nc2ccccc21 (stereo not drawn) -16.2%
CN(CCOc1ccc(CC2SC(=O)NC2=O)cc1)c1ccccn1 (stereo not drawn) -5.31%
O=C(COC(=O)c1ccc([N+](=O)[O-])s1)Nc1cccc(S(=O)(=O)NC2=NCCCCC2)c1 -14.6%
Cc1ccc(-n2nnnc2SCC(=O)c2c(N)n(C3CC3)c(=O)[nH]c2=O)cc1 3.48%
C/C(=N/Nc1ccccc1C(=O)O)c1cccs1 -6.44%
CN(C)CCNC(=O)c1c(NC(=O)c2ccccc2)sc2c1CCCC2 -1.66%
Cc1ccccc1NC(=O)c1sc(NC(=O)C2CC2)nc1C -1.61%
N=c1c(C(=O)NCc2ccc(F)cc2)cc2c(=O)n3ccccc3nc2n1Cc1cccnc1 -11.4%
CC(C)(C)c1cc[n+](-c2[nH]c(=O)sc2/C=N/NC([S-])=Nc2ccccc2)cc1 -18.6%
CC(C)NC(=O)N(C)C[C@H]1Oc2ccc(NS(=O)(=O)c3cn(C)cn3)cc2C(=O)N([C@H](C)CO)C[C@@H]1C -2.06%
